Experiment [1] is described as follows: probe aLefty2 binding to arrayed compounds – biochemical, biotinylated probe, 635/667 nm fluorescence, primary screen (AID 1094).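 Further: score merges spot fluorescence near 667 nm with spot signal-to-noise ratio.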 To be noted: small-molecule microarray, higher = more signal.
Experiment [2] relates to Noggin (protein binding on small-molecule microarray). The experiment can be described thus: small molecules binding Noggin protein – biochemical, 635/667 nm fluorescence, primary screen (AID 1095).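 Further: score merges 667 nm feature fluorescence with signal to noise over triplicate slides.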 To be noted: 635 nm fluorescence, higher = more signal.
In experiment [3] the target is Neurogenic locus notch homolog protein 3 (Homo sapiens) (UniProt Q9UM47). The experiment in a line: small molecules binding NOTCH3 protein – biochemical, 635/667 nm fluorescence, primary screen (AID 1096). To be noted: small-molecule microarray, 635 nm fluorescence, higher = more signal.
The nature of experiment [4]: probe aEGFR binding to arrayed compounds – biochemical, biotinylated probe, 635/667 nm fluorescence, primary screen (AID 1097).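 Further: probe is a biotinylated anti-EGFR antibody binding compounds printed on slides; score combines fluorescence near 667 nm and signal to noise of each spot.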 To be noted: small-molecule microarray, higher = more signal.
Experiment [5] has as its system Plasmodium falciparum Sir2 (PF13_0152, Sir2A). The experiment can be described thus: Plasmodium falciparum Sir2A binding compounds – biochemical, small-molecule microarray, 635 nm fluorescence, primary screen (AID 1098).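 Further: score merges spot fluorescence intensity with its signal-to-noise ratio.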 To be noted: fluorescence 635 nm, higher = more signal.
Experiment [6] can be described thus: probe aDKK1 binding to arrayed compounds – biochemical, biotinylated probe, 635/667 nm fluorescence, primary screen (AID 1099).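 Further: score merges 667nm spot fluorescence with signal to noise across triplicate slides.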 To be noted: small-molecule microarray, higher = more signal.
The nature of experiment [7]: probe aCHRDL2 binding to arrayed compounds – biochemical, biotinylated probe, 635/667 nm fluorescence, primary screen (AID 1100). To be noted: small-molecule microarray, higher = more signal.
Experiment [8] can be described thus: change in splice reporter luminescence, either direction, cell-based, HEK293, spliceosome inhibition project, primary screen (AID 1101).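 Further: HEK293 cells carrying a splicing-competent luciferase reporter gene; test concentration not given here.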 To be noted: HEK293 splicing luciferase reporter, 24 h, higher = more signal, called active from +8 up or from −8 down.
The target in experiment [9] is Fibroblast growth factor 10 (Homo sapiens) (UniProt O15520). The experiment in a line: compounds binding fibroblast growth factor 10 – biochemical, small-molecule microarray, 635 nm fluorescence, primary screen (AID 1102). To be noted: FGF10 binding, fluorescence 635 nm, higher = more signal.
Experiment [10] deals with glycogen synthase kinase-3 (GSK3A per assay name; protocol says GSK3B). The experiment in a line: compounds binding glycogen synthase kinase-3 – biochemical, small-molecule microarray, 635 nm fluorescence, GSK3A, primary screen (AID 1103). Further: the record names both GSK3A and GSK3B. To be noted: fluorescence 635 nm, higher = more signal.
Experiment [11] concerns the target Epidermal growth factor receptor (Homo sapiens) (UniProt P00533). The experiment in a line: compounds binding epidermal growth factor receptor – biochemical, small-molecule microarray, 635 nm fluorescence, primary screen (AID 1104).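 Further: score merges 667 nm emission intensity with spot signal to noise over triplicate slides.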 To be noted: EGFR binding, higher = more signal.
Experiment [12] concerns the target Follistatin-related protein 3 (Homo sapiens) (UniProt O95633). The experiment in a line: compounds binding follistatin-related protein 3 – biochemical, small-molecule microarray, 635 nm fluorescence, primary screen (AID 1105).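 Further: score merges emission near 667 nm and signal to noise per printed spot across three slides.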 To be noted: FSTL3 binding, higher = more signal.
Experiment [13] has as its target Dickkopf-related protein 1 (Homo sapiens) (UniProt O94907). The experiment in a line: small molecules binding DKK1 protein – biochemical, small-molecule microarray, 635 nm fluorescence scan, primary screen (AID 1106).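 Further: score merges emission near 667 nm with signal to noise over three replicate slides.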 To be noted: higher = more signal.
Experiment [14] has as its system Inhibin beta A chain (activin A). The experiment in a line: small molecules binding activin A – biochemical, small-molecule microarray, 635 nm fluorescence scan, primary screen (AID 1107).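 Further: mouse activin A protein probed at 4.33 µg/mL on printed slides; score merges bound-protein fluorescence near 667 nm with spot signal-to-noise.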 To be noted: INHBA, higher = more signal.
The subject of experiment [15] is Human papillomavirus type 1a protein E7 (residues 44-93). The experiment in a line: small molecules binding HPV E7 44-93 – biochemical, small-molecule microarray, residues 44-93, 635 nm fluorescence, primary screen (AID 1108).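 Further: E7 fragment applied at 1 µg/mL in TBST for 1 h at 4 C; score combines spot fluorescence with its signal to noise ratio.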 To be noted: fluorescence 635 nm, higher = more signal.
The nature of experiment [16]: hepatitis C replication reporter changes, two-sided – Huh7 cells, luciferase reporter, HCV replication inhibitor project, primary screen (AID 1109).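 Further: huh7 hepatoma cells harbouring a luciferase neomycin HCV replicon reporter; luciferase luminescence as measure of HCV replicon replication; test concentration not given here.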 To be noted: Huh7 HCV replicon luciferase reporter, 48 h; higher = more signal. For orientation: A reporter such as luciferase makes a cellular process visible.
Experiment [17] concerns the target Left-right determination factor 2 (Homo sapiens) (UniProt O00292). The experiment in a line: small molecules binding LEFTY2 protein – biochemical, small-molecule microarray, 635 nm fluorescence scan, primary screen (AID 1110). To be noted: higher = more signal.
The target in experiment [18] is Calmodulin-1 (Homo sapiens) (UniProt P0DP23). The experiment in a line: small molecules binding calmodulin-1 with EGTA – biochemical, small-molecule microarray, Cy5-labelled CALM1, profiling panel (AID 1111).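 Further: labelled calmodulin applied in Tris saline Tween buffer holding calcium plus EGTA and DTT.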 To be noted: Cy5-CALM1 binding fluorescence, higher = more signal.
Experiment [19] has the same target. The experiment in a line: small molecules binding Ca-loaded calmodulin-1 – biochemical, small-molecule microarray, Cy5-labelled CALM1, plus calcium, artefact control for SMM control-protein annotation, profiling panel (AID 1112).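 Further: score merges spot fluorescence with signal to noise from triplicate slides.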 To be noted: Cy5-CALM1 binding fluorescence, higher = more signal.
Experiment [20] can be described thus: probe aWnt5a binding to arrayed compounds – biochemical, biotinylated probe, 635/667 nm fluorescence, primary screen (AID 1113).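 Further: score merges 667 nm fluorescence intensity with signal-to-noise per printed feature.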 To be noted: small-molecule microarray, higher = more signal.

The values that follow come from PubChem BioAssay.

Active and inactive are the calls of the source.

Chain of Follistatin-related protein 3 (Homo sapiens) (O95633 whole entry, looked up): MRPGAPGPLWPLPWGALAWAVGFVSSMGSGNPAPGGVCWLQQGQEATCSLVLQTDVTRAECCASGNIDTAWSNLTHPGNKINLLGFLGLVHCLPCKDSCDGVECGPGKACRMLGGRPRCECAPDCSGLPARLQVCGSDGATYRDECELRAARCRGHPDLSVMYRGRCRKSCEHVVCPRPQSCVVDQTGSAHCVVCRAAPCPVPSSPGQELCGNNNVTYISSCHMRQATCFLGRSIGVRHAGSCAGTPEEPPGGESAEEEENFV
Chain of Left-right determination factor 2 (Homo sapiens) (O00292 whole entry, looked up): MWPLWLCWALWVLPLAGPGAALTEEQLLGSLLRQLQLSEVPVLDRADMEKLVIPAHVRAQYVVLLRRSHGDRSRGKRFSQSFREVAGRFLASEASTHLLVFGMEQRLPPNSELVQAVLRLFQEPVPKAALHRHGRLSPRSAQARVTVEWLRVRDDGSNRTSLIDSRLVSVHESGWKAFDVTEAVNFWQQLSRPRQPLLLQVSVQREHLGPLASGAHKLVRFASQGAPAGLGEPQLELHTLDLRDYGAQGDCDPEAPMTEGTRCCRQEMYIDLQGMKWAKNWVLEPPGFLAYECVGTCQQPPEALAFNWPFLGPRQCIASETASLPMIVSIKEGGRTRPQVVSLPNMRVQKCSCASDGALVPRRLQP
Chain of Fibroblast growth factor 10 (Homo sapiens) (O15520 whole entry, looked up): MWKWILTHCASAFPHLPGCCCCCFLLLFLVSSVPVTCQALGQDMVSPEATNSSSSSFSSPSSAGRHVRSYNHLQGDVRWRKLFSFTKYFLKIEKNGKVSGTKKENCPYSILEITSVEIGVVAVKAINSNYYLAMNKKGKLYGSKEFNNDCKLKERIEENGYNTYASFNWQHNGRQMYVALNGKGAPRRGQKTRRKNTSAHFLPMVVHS
Chain of Neurogenic locus notch homolog protein 3 (Homo sapiens) (Q9UM47 whole entry, looked up): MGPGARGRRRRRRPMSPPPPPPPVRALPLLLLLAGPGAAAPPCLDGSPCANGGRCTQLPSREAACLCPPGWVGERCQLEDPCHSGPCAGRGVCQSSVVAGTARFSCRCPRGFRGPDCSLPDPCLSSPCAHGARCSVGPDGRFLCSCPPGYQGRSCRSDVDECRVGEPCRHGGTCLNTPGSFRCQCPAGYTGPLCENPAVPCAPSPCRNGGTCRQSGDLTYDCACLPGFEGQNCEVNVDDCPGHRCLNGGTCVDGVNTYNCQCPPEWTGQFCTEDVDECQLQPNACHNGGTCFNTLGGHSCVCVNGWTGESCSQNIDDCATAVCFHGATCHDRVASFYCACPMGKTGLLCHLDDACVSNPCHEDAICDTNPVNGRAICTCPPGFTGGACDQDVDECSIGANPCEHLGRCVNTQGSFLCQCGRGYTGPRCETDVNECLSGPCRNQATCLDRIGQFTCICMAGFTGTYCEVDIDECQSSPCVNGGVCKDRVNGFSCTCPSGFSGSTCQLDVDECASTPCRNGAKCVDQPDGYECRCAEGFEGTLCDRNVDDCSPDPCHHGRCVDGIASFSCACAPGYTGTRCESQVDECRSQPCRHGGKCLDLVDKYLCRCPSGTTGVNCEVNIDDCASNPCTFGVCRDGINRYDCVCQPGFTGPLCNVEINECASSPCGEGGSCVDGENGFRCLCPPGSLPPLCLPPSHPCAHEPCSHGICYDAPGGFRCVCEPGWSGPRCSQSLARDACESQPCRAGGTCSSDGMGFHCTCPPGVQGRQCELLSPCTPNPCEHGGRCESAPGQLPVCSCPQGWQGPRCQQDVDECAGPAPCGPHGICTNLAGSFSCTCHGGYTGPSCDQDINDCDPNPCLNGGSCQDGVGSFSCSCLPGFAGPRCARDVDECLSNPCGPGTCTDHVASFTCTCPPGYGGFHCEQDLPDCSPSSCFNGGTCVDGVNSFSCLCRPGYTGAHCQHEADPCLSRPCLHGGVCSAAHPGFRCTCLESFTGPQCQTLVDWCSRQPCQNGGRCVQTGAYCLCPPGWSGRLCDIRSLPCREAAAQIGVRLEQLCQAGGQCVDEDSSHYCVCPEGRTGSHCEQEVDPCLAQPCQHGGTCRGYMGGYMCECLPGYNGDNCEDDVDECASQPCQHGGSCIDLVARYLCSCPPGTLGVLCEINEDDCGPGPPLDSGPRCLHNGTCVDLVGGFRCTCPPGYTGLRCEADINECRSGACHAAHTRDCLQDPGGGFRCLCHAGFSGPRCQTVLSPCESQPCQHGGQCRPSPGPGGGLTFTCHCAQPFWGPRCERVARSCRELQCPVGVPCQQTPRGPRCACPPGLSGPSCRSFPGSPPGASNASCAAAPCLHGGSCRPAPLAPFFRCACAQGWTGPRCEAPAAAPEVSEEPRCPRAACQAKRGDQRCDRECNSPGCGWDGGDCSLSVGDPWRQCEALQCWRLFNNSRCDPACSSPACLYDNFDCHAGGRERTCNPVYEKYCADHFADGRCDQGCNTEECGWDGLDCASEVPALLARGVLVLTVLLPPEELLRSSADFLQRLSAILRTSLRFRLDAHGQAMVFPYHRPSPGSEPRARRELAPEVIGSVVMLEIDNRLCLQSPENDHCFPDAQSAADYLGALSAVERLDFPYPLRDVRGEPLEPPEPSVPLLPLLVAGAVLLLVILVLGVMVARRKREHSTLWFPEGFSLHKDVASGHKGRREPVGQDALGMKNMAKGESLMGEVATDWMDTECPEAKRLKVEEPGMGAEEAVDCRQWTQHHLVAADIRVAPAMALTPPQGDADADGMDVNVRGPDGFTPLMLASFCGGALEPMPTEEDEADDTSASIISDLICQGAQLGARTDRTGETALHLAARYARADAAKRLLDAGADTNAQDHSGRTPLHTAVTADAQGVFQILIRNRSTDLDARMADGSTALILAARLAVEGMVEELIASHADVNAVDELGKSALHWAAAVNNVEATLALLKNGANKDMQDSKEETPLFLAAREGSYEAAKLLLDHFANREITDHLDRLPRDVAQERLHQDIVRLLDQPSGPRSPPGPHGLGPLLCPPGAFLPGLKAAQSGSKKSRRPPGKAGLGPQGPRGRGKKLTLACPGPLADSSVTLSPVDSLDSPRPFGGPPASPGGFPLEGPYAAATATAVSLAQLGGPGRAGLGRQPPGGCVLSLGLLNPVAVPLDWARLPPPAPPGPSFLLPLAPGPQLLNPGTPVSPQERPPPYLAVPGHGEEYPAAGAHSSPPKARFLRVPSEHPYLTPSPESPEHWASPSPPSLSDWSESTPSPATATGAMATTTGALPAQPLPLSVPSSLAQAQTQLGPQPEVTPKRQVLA
Chain of Dickkopf-related protein 1 (Homo sapiens) (O94907 whole entry, looked up): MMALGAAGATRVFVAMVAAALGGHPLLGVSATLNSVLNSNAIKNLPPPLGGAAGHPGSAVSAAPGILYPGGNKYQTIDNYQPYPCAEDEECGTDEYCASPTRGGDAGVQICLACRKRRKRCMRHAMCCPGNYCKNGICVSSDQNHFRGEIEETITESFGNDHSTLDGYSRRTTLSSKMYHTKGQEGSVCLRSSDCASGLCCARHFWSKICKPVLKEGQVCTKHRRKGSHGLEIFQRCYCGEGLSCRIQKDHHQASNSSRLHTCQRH
Chain of Epidermal growth factor receptor (Homo sapiens) (P00533 whole entry, looked up): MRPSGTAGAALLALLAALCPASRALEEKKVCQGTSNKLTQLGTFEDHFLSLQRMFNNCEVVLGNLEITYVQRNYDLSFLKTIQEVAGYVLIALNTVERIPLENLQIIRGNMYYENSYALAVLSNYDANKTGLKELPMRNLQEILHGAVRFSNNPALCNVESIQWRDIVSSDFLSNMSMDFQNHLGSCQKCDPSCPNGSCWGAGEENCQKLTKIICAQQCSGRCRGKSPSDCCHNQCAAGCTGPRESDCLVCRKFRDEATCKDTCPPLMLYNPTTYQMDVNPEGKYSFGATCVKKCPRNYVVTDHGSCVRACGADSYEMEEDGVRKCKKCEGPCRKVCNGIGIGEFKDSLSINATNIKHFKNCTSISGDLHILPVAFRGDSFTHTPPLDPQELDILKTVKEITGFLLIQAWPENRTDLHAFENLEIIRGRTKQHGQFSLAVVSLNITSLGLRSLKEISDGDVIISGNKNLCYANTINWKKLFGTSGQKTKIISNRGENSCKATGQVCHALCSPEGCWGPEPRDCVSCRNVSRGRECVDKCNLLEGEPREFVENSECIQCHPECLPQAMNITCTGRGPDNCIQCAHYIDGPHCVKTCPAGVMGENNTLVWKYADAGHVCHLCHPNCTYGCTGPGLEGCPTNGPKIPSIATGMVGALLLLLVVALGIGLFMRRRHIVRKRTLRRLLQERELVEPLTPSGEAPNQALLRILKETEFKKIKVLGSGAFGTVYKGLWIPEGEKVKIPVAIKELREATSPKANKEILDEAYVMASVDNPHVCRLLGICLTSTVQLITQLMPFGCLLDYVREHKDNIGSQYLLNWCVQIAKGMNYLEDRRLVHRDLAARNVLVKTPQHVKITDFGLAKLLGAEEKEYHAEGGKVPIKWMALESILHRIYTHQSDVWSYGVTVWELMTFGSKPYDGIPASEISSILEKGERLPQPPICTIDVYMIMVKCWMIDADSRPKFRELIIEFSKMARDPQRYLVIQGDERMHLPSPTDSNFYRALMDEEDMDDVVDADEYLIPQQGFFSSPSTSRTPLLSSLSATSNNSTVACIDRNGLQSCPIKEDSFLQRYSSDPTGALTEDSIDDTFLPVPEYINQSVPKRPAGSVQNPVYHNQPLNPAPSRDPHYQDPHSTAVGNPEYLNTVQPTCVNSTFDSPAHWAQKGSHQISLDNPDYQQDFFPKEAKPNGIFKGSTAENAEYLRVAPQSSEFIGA

On to `COC(=O)C(CC#Cc1ccc2c(c1)[C@]1(C(=O)N2)[C@H](c2ccccc2OCCO)N2[C@H](c3ccccc3)[C@H](c3ccccc3)OC(=O)[C@H]2[C@@H]1C(=O)N1CCCCCCC1)C(=O)OC`, for which the composite z-score in experiment [1] is 1.93; in experiment [2] it was 2.02; in [3] it was 1.09; in experiment [4] it was 1.44; in experiment [5], 2.12; in [6] it was 3.07. Also, the composite z-score in experiment [7] amounted to 1.7; in experiment [9], 1.55; in experiment [10] it was 1.47; in experiment [11], 1.91; in [12], 1.77; in [13], 2.52. The composite z-score in experiment [14] came out at 1.79; in [15] it was 1.48; in experiment [17], 1.73; in experiment [18], 3.07; in experiment [19], 1.76; in experiment [20], 1.46. Moreover, the z-score in experiment [8] is -1.09 (inactive); in experiment [16] it was -1.95.

As for `O=C(NCC(F)(F)F)[C@@H]1c2ccccc2C(=O)N(C2Cc3ccccc3C2)[C@H]1c1ccc(CO)cc1`, the composite z-score in experiment [1] was 0.107; in [2], -1.29; in experiment [3] it was -0.844; in experiment [4], -0.129; in experiment [5], 0.23; in experiment [6], 0.621. In addition, the composite z-score in [7] is 0.715; in experiment [9] it was -0.691; in [10], -0.605; in experiment [11], -0.621; in [12], -0.584; in [13], -0.808. The composite z-score is 1.03 in [14]; -1.07 in experiment [15]; -1.21 in [17]; 0.342 in experiment [18]; 1.14 in experiment [19]; -0.129 in experiment [20]. Also, the figures for the z-score in experiment [8] and in experiment [16] were -0.658 (inactive) and -0.561, respectively.

On to `C=C(C(=O)CC[C@@H](OC(C)=O)c1ccccc1OCCO)C(C)C`, for which the composite z-score in experiment [1] is -0.2; in [2], -0.0776; in [3] it was 0.232; in experiment [4], -0.249; in experiment [5], 0.967; in experiment [6], -0.416. The composite z-score in experiment [7] is -0.0909; in experiment [9], 1.14; in [10], -0.465; in experiment [11], -0.847; in experiment [12], -0.406; in experiment [13], 0.108. The composite z-score in experiment [14] was 0.959; in experiment [15], -0.512; in [17], -0.325; in experiment [18], -0.942; in experiment [19] it was -1.21; in experiment [20] it was -0.202. For the same compound, the z-score is -1.41 (inactive) in experiment [8] and -3.88 in experiment [16].

Regarding `NCCCCCNC(=O)[C@H]1C[C@H]2C(=O)NCC(=O)N2[C@H]1c1ccc(O)cc1`, the composite z-score in experiment [1] was -0.0424; in experiment [2] it was 1.86; in experiment [3], 0.906; in [4] it was 0.186; in [5], 1.02; in experiment [6], 0.154. In addition, the composite z-score in experiment [7] amounted to 0.212; in [9], 1.37; in experiment [10], 1.31; in [11] it was 0.383; in experiment [12], 1.07; in experiment [13], 1.74. Further, the composite z-score in [14] is 0.324; in experiment [15], 0.861; in experiment [17] it was 1.49; in experiment [18], 1.53; in experiment [19], 0.954; in [20], -0.0981. In addition, the z-score in experiment [8] was -0.25 (inactive); in experiment [16] it was 0.245.

`[N-]=[N+]=NCc1ccccc1C[C@]1(C(=O)NCc2ccccc2)N=C(c2ccc(OCCCO)cc2)O[C@H]1c1ccccc1`: the composite z-score in [1] is 0.52; in experiment [2], -0.577; in experiment [3] it was 0.224; in experiment [4] it was 0.1; in experiment [5], 1.01; in experiment [6], 1.51. For the same compound, the composite z-score in experiment [7] was 1.28; in experiment [9], 0.19; in experiment [10], -0.516; in experiment [11], -0.864; in [12] it was -0.565; in experiment [13], -1.03. Besides, the composite z-score in experiment [14] is 0.928; in experiment [15], 0.508; in experiment [17], -0.941; in experiment [18] it was 1.82; in experiment [19], 1.36; in experiment [20], 0.108. Also, the z-score in experiment [8] was 0.359 (inactive); in experiment [16], -1.95.

With `C=CCC(OC(C)=O)[C@@H]1[C@@H](N(Cc2cccc3ccccc23)C(=O)Cc2ccc(OC)cc2)c2cc(OCCCO)ccc2N1C(=O)Cc1ccc(OC)cc1` (stereo not given in full), the composite z-score in [1] is -0.0691; in experiment [2], -0.318; in [3], -0.89; in experiment [4] it was -0.166; in [5] it was -0.247; in [6], 0.199. For the same compound, the composite z-score in experiment [7] was 0.373; in experiment [9], -0.0161; in experiment [10], -0.45; in experiment [11], 0.015; in experiment [12], -0.134; in experiment [13], 0.0484. In addition, the composite z-score in [14] is 1.21; in experiment [15] it was -0.05; in [17] it was 0.119; in [18] it was -0.294; in [19], 0.14; in experiment [20], -0.014. In addition, the z-score in experiment [8] is -0.768 (inactive); in [16], 0.217.
